Where “and” joins values, the source holds several entries; their conditions need not be identical. Equal values may be shown once. Records with an inconclusive call do not appear. A call without a number means that no potency is given here. Calls of active or inactive are those of the source. The call rests on the fitted dose curve; in most records, active means well fitted inhibition curve with a large enough effect; inconclusive means small, poorly fitted or top-dose-only effect; inactive means no such curve, though single readings can be large or run the other way.
Target: Furin (Homo sapiens) (UniProt P09958)
Assay: Furin counterscreen qHTS for Zika virus inhibitors (AID 1347149); further: nearly all actives have a fitted effect of over 70% in size
Conditions: furin enzymatic counterscreen, fluorogenic substrate; series mostly up to 57.5 µM
From the text: Avindra Nath, Ph.D., National Institute of Neurological Disorders and Stroke (NINDS), Bethesda, MD
Radhakrishnan Padmanabhan, Ph.D., Georgetown University (GU), Washington D.C.
Zika Virus causes congenital defects, including microcephaly and is associated with Guillain-Barre syndrome, eningoencephalitis and myelitis in infected adult. […] Using a target-based approach, we hope to establish a screening paradigm to uncover novel, cell-active NS2B-NS3 protease (Zika Virus) specific inhibitors from NCATS' collection of small molecules using qHTS.
Four assay panel was created to identify potential Zika Virus inhibitors. Namely, (1) GU unlinked NS2B-NS3 AMC tagged protease qHTS, (2) GU unlinked NS2B-NS3 Rhodamine tagged protease qHTS, (3) NINDS linked NS2B-NS3 AMC tagged protease qHTS, (4) NINDS linked NS2B-NS3 Rhodamine tagged protease qHTS. Active compounds were re-acquired and re-screened to confirm inhibition. Inhibitors were further screened against various confirmatory and counterscreens in dose response format.
Early Translation Branch (ETB)
National Center for Advancing Translational Sciences (NCATS), Rockville, MD
National Institute of Health (NIH), Bethesda, Maryland
1536-well Furin BOC-RVRR-AMC Protocol:
Human recombinant Furin Serine Protease was purchased from Peprotech (catalog #450-47; full length; Rocky Hill, NJ). Briefly, 3 microL of enzyme (final concentrations of 5 nM), in assay buffer (100 mM HEPES pH 7.0, 1 mM CaCl2 with 0.01% Triton X-100) were dispensed into a 1,536-well solid-bottom black plate (Greiner Bio One, Monroe, NC). Twenty-three nL of compounds (final concentration range 7.28 nM to 114 microM) or control Furin Inhibitor I (Dec-RVKR-CMK; final concentration range 0.248 nM to 8.12 microM) were transferred via Wako Pin-tool (Wako Automation, Richmond, VA). Samples were incubated (RT, protected from light) for 15 minutes followed by a 1 microL substrate addition of BOC-RVRR-AMC (final concentration of 2 microM; Km = ~15 muM90). Plates were then read immediately on a ViewLux High-throughput CCD imager (PerkinElmer, Waltham, MA) equipped with standard UV fluorescence optics (340(30) nm excitation, 450(20) nm emission), then incubated (37C, protected from light) for 15 or 30 minutes (~9% conversion). The change in fluorescence intensity over the 15-minute reaction period was normalized against no-inhibitor and no-enzyme controls and the resulting percent inhibition data were fitted to a 4-parameter Hill equation. Furin Inhibitor I was used as intraplate control.
Potency means the concentration at half of the fitted maximal effect.

Furin (Homo sapiens), sequence (P09958 whole entry, looked up): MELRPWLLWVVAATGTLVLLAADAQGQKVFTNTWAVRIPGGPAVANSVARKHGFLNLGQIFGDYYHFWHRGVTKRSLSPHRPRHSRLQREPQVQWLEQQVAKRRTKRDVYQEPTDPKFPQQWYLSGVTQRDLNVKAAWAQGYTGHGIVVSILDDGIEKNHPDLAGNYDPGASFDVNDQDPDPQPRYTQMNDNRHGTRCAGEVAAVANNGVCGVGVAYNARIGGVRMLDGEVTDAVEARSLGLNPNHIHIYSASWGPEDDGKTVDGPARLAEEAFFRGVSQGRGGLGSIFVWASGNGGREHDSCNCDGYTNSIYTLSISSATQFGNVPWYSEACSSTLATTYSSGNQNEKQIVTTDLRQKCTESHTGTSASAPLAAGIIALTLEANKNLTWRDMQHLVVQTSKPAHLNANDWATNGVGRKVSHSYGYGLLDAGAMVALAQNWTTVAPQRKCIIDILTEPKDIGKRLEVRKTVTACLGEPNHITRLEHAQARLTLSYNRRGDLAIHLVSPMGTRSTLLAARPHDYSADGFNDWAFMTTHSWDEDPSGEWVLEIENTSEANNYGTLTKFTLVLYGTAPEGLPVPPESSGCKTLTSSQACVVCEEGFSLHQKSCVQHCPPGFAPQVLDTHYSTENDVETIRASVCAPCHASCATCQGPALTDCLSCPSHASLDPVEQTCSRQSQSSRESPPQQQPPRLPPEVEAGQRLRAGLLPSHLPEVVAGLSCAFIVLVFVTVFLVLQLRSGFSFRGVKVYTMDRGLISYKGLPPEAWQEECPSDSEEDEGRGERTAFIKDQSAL

SMILES	Potency
COc1c(N2CCNC(C)C2)c(F)cc2c(=O)c(C(=O)O)cn(C3CC3)c12 (centres undefined)	24.1 µM (active) and 27.1 µM (active)
O=C(O)c1ccc(-n2nc(-c3ccccc3O)nc2-c2ccccc2O)cc1	inactive
OCc1ccc(-c2nn(Cc3ccccc3)c3ccccc23)o1	27.1 µM (active)
CCn1cc(C(=O)O)c(=O)c2cc(F)c(N3CCNCC3)cc21	17.1 µM (active)
O=C(O)c1cn(C2CC2)c2cc(N3CCNCC3)c(F)cc2c1=O	24.1 µM (active)
COC(=O)Nc1nc2ccc(C(=O)c3ccccc3)cc2[nH]1	inactive
CCCc1nc(C)c2c(=O)[nH]c(-c3cc(S(=O)(=O)N4CCN(CC)CC4)ccc3OCC)nn12	inactive
COc1ccc(-c2ccc3cc(C(=O)O)ccc3c2)cc1C12CC3CC(CC(C3)C1)C2	inactive
Nc1nc(N)c2nc(CNc3ccc(C(=O)NC(CCC(=O)O)C(=O)O)cc3)cnc2n1 (centres undefined)	19.1 µM (active)
CC(C)(Sc1cc(C(C)(C)C)c(O)c(C(C)(C)C)c1)Sc1cc(C(C)(C)C)c(O)c(C(C)(C)C)c1	inactive
COc1cc(NCc2ccc3nc(N)nc(N)c3c2C)cc(OC)c1OC	17.1 µM (active)
CNC1CCCN(c2c(F)cc3c(=O)c(C(=O)O)cn(C4CC4)c3c2OC)C1 (centres undefined)	7.62 µM (active) and 24.1 µM (active)
Nc1nc(=S)c2[nH]cnc2[nH]1	inactive
CNC(=O)c1cc(Oc2ccc(NC(=O)Nc3ccc(Cl)c(C(F)(F)F)c3)cc2)ccn1	inactive

Source: PubChem BioAssay (NCATS)
